Assay results as given in the supplement of paper PMC13380429.

Tested on: Vero E6 infected with SARS-CoV-2
Test: inhibition of SARS-CoV-2 cytopathic effect; higher = more antiviral protection, active = above 15
Details: 48 h

Measured: inhibition of SARS-CoV-2 cytopathic effect

CN1CCC(Nc2ncc3ncnc(Nc4ccc(F)c(Cl)c4)c3n2)CC1
inactive: 1 nM 0.68% | 8.33 nM 1.23% | 100 nM -4.55% | 833.33 nM -7.55% | 10000 nM -2.79%

O[C@@H]1CO[C@H]2[C@@H]1OC[C@@H]2O [isosorbide]
inactive: 1 nM -0.13% | 8.33 nM 1.81% | 100 nM 1.18% | 833.33 nM 3.22% | 10000 nM 3.05%

CC(C)(C)c1ccc(C(O)CCCN2CCC(C(O)(c3ccccc3)c3ccccc3)CC2)cc1 (stereo not given) [terfenadine]
inactive: 1 nM 1.94% | 8.33 nM -2.95% | 100 nM -0.52% | 833.33 nM -3.56% | 10000 nM -21.1%

Cc1nc[nH]c1CCN [4-methylhistamine]
inactive: 1 nM -0.91% | 8.33 nM -0.74% | 100 nM -0.39% | 833.33 nM -2.08% | 10000 nM 0%

CN1CC(O)C2=C/C(=N/NC(N)=O)C(=O)C=C21 (stereo not given) [carbazochrome]
inactive: 1 nM 2.27% | 8.33 nM 3.04% | 100 nM -0.28% | 833.33 nM -1.11% | 10000 nM 0.54%

CC[C@]12CCCN3CCc4c(n(c5ccccc45)[C@@](O)(C(=O)OC)C1)[C@@H]32 [vincamine]
inactive: 1 nM 0.28% | 8.33 nM 2.12% | 100 nM 0.98% | 833.33 nM -2.3% | 10000 nM -1.71%

CN(C)CCCCC(=O)Nc1ccc(NC(=S)NC(=O)c2ccc(C(C)(C)C)cc2)cc1 [tenovin-6]
inactive: 1 nM -2.53% | 8.33 nM 0.01% | 100 nM -0.72% | 833.33 nM 4.3%
active: 10000 nM 18%

O=C(Nc1cc(Cl)cc(Cl)c1O)c1c(O)c(Cl)cc(Cl)c1Cl [oxyclozanide]
inactive: 1 nM -1.81% | 8.33 nM -0.46% | 100 nM 0.71% | 833.33 nM -1.33% | 10000 nM -1.62%

C[C@H](c1ccc2ccc(OC3CCC(C(F)(F)F)CC3)c(C(F)(F)F)c2c1)N1C2CCC1CC(C(=O)O)C2 (stereo not given in full) [autotaxin-modulator-1]
inactive: 1 nM -1.22% | 8.33 nM -0.49% | 100 nM 0.86% | 833.33 nM 0.12% | 10000 nM 1.02%

Cc1c(CC(C)(C)C(=O)O)n(Cc2ccc(Cl)cc2)c2ccc(F)cc12
inactive: 1 nM 3.46% | 8.33 nM 2.25% | 100 nM 4.56% | 833.33 nM 3.57% | 10000 nM 1.6%

Nc1ccc(S(=O)(=O)Nc2ccccn2)cc1 [sulfapyridine]
inactive: 1 nM -1.16% | 8.33 nM 0.08% | 100 nM 0.38% | 833.33 nM -1.04% | 10000 nM -4.35%

C#CCN[C@@H]1CCc2ccccc21 [rasagiline]
inactive: 1 nM 0.63% | 8.33 nM -1.47% | 100 nM -1.63% | 833.33 nM -1.24% | 10000 nM -0.6%

O=C(O)c1cn(-c2ccc(F)cc2)c2cc(N3CCNCC3)c(F)cc2c1=O [sarafloxacin]
inactive: 1 nM -2.73% | 8.33 nM -5.26% | 100 nM -3.5% | 833.33 nM -5.86% | 10000 nM -4.93%

Nc1cccc2c1C(=O)N(C1CCC(=O)NC1=O)C2=O (stereo not given) [pomalidomide]
inactive: 1 nM 1.4% | 8.33 nM -0.68% | 100 nM 2.15% | 833.33 nM 0.83% | 10000 nM 2.41%

Cc1cc(OCC(=O)O)cc(C)c1Cc1ccc(O)c(C(C)C)c1 [sobetirome]
inactive: 1 nM 1.8% | 8.33 nM -0.19% | 100 nM -3.41% | 833.33 nM -2.42% | 10000 nM -2.77%

O=C1c2ccccc2C(=O)C1c1ccc(Br)cc1 [bromindione]
inactive: 1 nM -0.87% | 8.33 nM 2.1% | 100 nM -2.65% | 833.33 nM 1.04% | 10000 nM 0.05%

CC(C)N(CCNC(=O)CN1CCCC1=O)C(C)C [pramiracetam]
inactive: 1 nM -3.32% | 8.33 nM -1.27% | 100 nM 0.57% | 833.33 nM 3.04% | 10000 nM 0.12%

CC(C)=CCC/C(C)=C/CC/C(C)=C/CC[C@]1(C)CCc2cc(O)cc(C)c2O1 [delta-tocotrienol]
inactive: 1 nM 0.39% | 8.33 nM -1.44% | 100 nM 2.83% | 833.33 nM 7.95% | 10000 nM 2.88%

O=C1[C@@H]2[C@H]3CC[C@H](C3)[C@@H]2C(=O)N1CCCCN1CCN(c2ncccn2)CC1 [tandospirone]
inactive: 1 nM 2.41% | 8.33 nM 0.1% | 100 nM -0.17% | 833.33 nM 1.06% | 10000 nM 0.15%

CC(=O)c1ccc2c(c1)N(CCCN1CCN(CCO)CC1)c1ccccc1S2 [acetophenazine]
inactive: 1 nM 1.65% | 8.33 nM 1.77% | 100 nM 2.3% | 833.33 nM 2.47% | 10000 nM 2.15%

CC(=O)NCCCS(=O)(=O)O [acamprosate]
inactive: 1 nM -2.95% | 8.33 nM 1.47% | 100 nM -2.01% | 833.33 nM -3.15% | 10000 nM -1.78%

Cc1cc(C)c(NC(=O)N(Cc2ccc3c(c2)Cc2ccccc2-3)C2CCCCCC2)c(C)c1
inactive: 1 nM 0.2% | 8.33 nM 0.24% | 100 nM 1.89% | 833.33 nM 3.17% | 10000 nM -1.02%

NC(=O)c1ccc2[nH]ccc2c1
inactive: 1 nM -2.02% | 8.33 nM 0.22% | 100 nM 0.99% | 833.33 nM 0.03% | 10000 nM 3.72%

COc1cc(OC2CCN(C)CC2)ccc1Nc1ncc2c(n1)n(C1CCCC1)c(=O)n2C
inactive: 1 nM 1.63% | 8.33 nM 2.01% | 100 nM -2.6% | 833.33 nM 0.1% | 10000 nM 11.1%

CC(C)(C)NC(=O)N[C@H](C(=O)N1C[C@H]2[C@@H]([C@H]1C(=O)NC(CC1CCC1)C(=O)C(N)=O)C2(C)C)C(C)(C)C (stereo not given in full) [boceprevir]
inactive: 1 nM 0.88% | 8.33 nM -0.31% | 100 nM -1.61% | 833.33 nM -1.89% | 10000 nM 1.17%

CCCC[C@@H](C=O)NC(=O)[C@H](CC(C)C)NC(=O)OCc1ccccc1 [calpeptin]
active: 10000 nM 66.9%
inactive: 1 nM -1.61% | 8.33 nM -1.53% | 100 nM -2.86% | 833.33 nM 14.7%

CS(=O)(=O)c1ccc([C@@H](O)[C@@H](CO)NC(=O)C(Cl)Cl)cc1 [thiamphenicol]
inactive: 1 nM -1.6% | 8.33 nM -2.5% | 100 nM -3.22% | 833.33 nM -3.59% | 10000 nM -2.23%

CCCCc1ncc(/C=C(\Cc2cccs2)C(=O)O)n1Cc1ccc(C(=O)O)cc1 [eprosartan]
inactive: 1 nM -1.35% | 8.33 nM -0.99% | 100 nM -0.35% | 833.33 nM -0.6% | 10000 nM 2.22%

Cc1ccc2c(=O)c3cccc(CC(=O)O)c3oc2c1C
inactive: 1 nM 4.48% | 8.33 nM 0.61% | 100 nM 1.92% | 833.33 nM -1.05% | 10000 nM 1.59%

CCN(CC)CCN(Cc1ccc(-c2ccc(C(F)(F)F)cc2)cc1)C(=O)Cn1c(SCc2ccc(F)cc2)nc(=O)c2c1CCC2 [darapladib]
inactive: 1 nM 1.47% | 8.33 nM 1.73% | 100 nM -1.85% | 833.33 nM -2.02% | 10000 nM -25.3%

Cc1cc2c(C(N)=O)cccc2n1-c1nc2c(c(NCc3ccccc3)n1)COCC2
inactive: 1 nM 1.91% | 8.33 nM -0.78% | 100 nM -2.17% | 833.33 nM 11.2% | 10000 nM -31.7%

Nc1c2ccccc2nc2ccccc12 [9-aminoacridine]
inactive: 1 nM -6.32% | 8.33 nM 1.57% | 100 nM -3.73% | 833.33 nM 0.13% | 10000 nM -28.3%

CCCCCCCC/C=C\CCCCCCCC(=O)N[C@@H](CO)Cc1ccc(O)cc1
inactive: 1 nM 0.56% | 8.33 nM -0.46% | 100 nM 1.38% | 833.33 nM 1.23% | 10000 nM -2.65%

CC(C)(O)[C@@H]1[C@H]2OC(=O)[C@@H]1[C@]1(O)C[C@H]3O[C@]34C(=O)O[C@H]2[C@]14C [picrotin]
inactive: 1 nM -0.34% | 8.33 nM 1.31% | 100 nM 1.26% | 833.33 nM -0.13% | 10000 nM 3.22%

CNC(=C[N+](=O)[O-])NCCSCc1ccc(CN(C)C)o1 [ranitidine]
inactive: 1 nM 2.45% | 8.33 nM 2.26% | 100 nM 2.56% | 833.33 nM 0.8% | 10000 nM 1.08%

COc1ccc2cc1Oc1ccc(cc1)C[C@H]1c3cc(c(OC)cc3CCN1C)Oc1c(OC)c(OC)cc3c1[C@H](C2)N(C)CC3 [tetrandrine]
active: 10000 nM 69.3%
inactive: 1 nM -2.72% | 8.33 nM -0.14% | 100 nM -1.04% | 833.33 nM -2.19%

CCOC(N)=O [urethane]
inactive: 1 nM -3.1% | 8.33 nM -4.31% | 100 nM -0.41% | 833.33 nM -2.2% | 10000 nM 1.53%

CC(=O)N[C@@H](CC(C)C)C(=O)O [acetyl-l-leucine]
inactive: 1 nM 1.37% | 8.33 nM -0.18% | 100 nM -0.14% | 833.33 nM -1.79% | 10000 nM -0.49%

N#Cc1ccc(Oc2ccc3c(c2)COB3O)cc1 [crisaborole]
inactive: 1 nM 0.74% | 8.33 nM 0.97% | 100 nM 1.46% | 833.33 nM -0.75% | 10000 nM 4.65%

Fc1ccc(-c2nc3n(c2-c2ccncc2)CCS3)cc1
inactive: 1 nM 1.58% | 8.33 nM -0.78% | 100 nM -1.15% | 833.33 nM -1.03% | 10000 nM -1.09%
